From PubChem BioAssay (NCI)
Compounds without any hit were thinned out: in the full panel of roughly 83,000, 20% have a hit.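 The endpoint reported here, percent growth, reads 100 for growth as untreated, 0 for no net growth and -100 for all cells dead.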 The source made the active and inactive calls. How the source made its calls: active means growth percent below 10; inactive means the rest.

Each molecule was assayed on HL-60(TB) leukemia (assay: NCI-60 one-dose screen, 48 h (100 = growth as untreated, 0 = no growth, -100 = all killed)). Details: 10 µM unless noted.

SMILES | growth
O=C1c2c(c3c4cc(Br)ccc4[nH]c3c3ccc4ccccc4c23)C(=O)N1CCN1CCNCC1 | 62.3% (inactive)
COc1ccc(-c2nn(-c3ccc(S(C)(=O)=O)cc3)cc2/C=N/O)cc1 | 103% (inactive)
CC(C)(C)n1nnnc1C(Nc1nccs1)c1cc2cccc3ccc4cccc1c4c32 (stereo not given) | 90.2% (inactive)
C=CCn1c(SCC(=O)Nc2ccc(OC)cc2)nnc1-c1ccc(Cl)cc1 | 78% (inactive)
Oc1ccc(CSc2nnc(-c3cnccn3)n2-c2ccccc2)c2cccnc12 | 14.4% (inactive)
CS(=O)(=O)c1ccc(/C(=N/N=C(N)N)c2ccc(F)cc2)cc1 | 97.8% (inactive)
O=C1c2c(c3c4cccnc4[nH]c3c3ccc4ccccc4c23)C(=O)N1CCN1CCOCC1 | 42.2% (inactive)
Cc1ccc(-c2nnc(SCc3ccc(O)c4ncccc34)o2)cc1 | 4.59% (active)
Cc1cc2nc3c4cc(Cl)ccc4n(CC(=O)NCCN(C)C)c3nc2cc1C | 56% (inactive)
Cc1cc(=O)oc2cc(OCCCOc3ccc(/C=C/C(=O)Nc4ccc(Cl)cc4)cc3)ccc12 | 86.1% (inactive)
COc1ccc(-c2nc(C#N)c(N3CCC(S(=O)(=O)N4CCOCC4)CC3)o2)cc1 | 117% (inactive)
COc1ccc(C(=O)/C=C/c2ccc(OCc3ccc(Cl)cc3)c(OC)c2)cc1OC | 4.56% (active)
CCn1c2ccccc2c2cc(-n3nncc3-c3ccccc3)ccc21 | 3.73% (active)
CC(C)(C)n1cc(-c2ccnc(NCCCNS(=O)(=O)c3cccc(F)c3)n2)c(-c2ccc(Cl)c(O)c2)n1 | 128% (inactive)
Cc1nc2cnc(N)c(C#Cc3cncc(C(=O)Nc4ccc(Cl)c(C(F)(F)F)c4)c3)c2nc1C | 15.8% (inactive)
Clc1ccc2[nH]cc(-c3nn4cc(-c5cccnc5)nc4s3)c2c1 | 86.2% (inactive)
O=S(=O)(NC1c2ccccc2C[C@H]1O)c1ccc(Cl)cc1Cl (stereo not given in full) | 98.1% (inactive)
COc1ccc2c(c1)Oc1nc(N)c(C#N)c(N)c1C2Sc1ccc(C)cc1 (stereo not given) | -22.3% (active)
O=C1C(SCc2ccccc2)=C(Cl)CN1c1ccc(Cl)cc1 | 44% (inactive)
CC1=C2C(=C[C@@](C)(COS(N)(=O)=O)[C@@H]2O)C(=O)[C@](C)(O)C12CC2 | 61.4% (inactive)

SMILES | growth
Cn1ccnc1C(=O)/C=C/c1ccc(NC(=O)c2ccc(F)cc2)cc1 | 11.8% (inactive)
Clc1cccc(/C=N/Nc2nc(N/N=C/c3cccc(Cl)c3Cl)nc(N3CCCCC3)n2)c1Cl | 106% (inactive)
C#CCOc1ccccc1C(OC(=O)c1ccccc1)C(=O)NC(C)(C)C(C)(C)C (stereo not given) | 95.1% (inactive)
CCC(=C(c1ccc(OCCN2CCCCCC2)cc1)c1ccc(OCCN2CCCCCC2)cc1)c1ccc(Cl)cc1 | -38.8% (active)
CCN(CC)c1ccc(/C=N/NC(=O)c2ccc(S(N)(=O)=O)cc2)c(O)c1 | 1.26% (active)
O=c1oc2ccc(-c3ccc(F)cc3F)cc2c(=O)n1-c1ccc(Br)cc1F | 58.8% (inactive)
CCCCCCNC(=O)Oc1ccc(/C(=C(/C)c2ccc(Cl)cc2)c2ccc(OCCN3CCCCCC3)cc2)cc1 | 32.4% (inactive)
O=S(=O)(Nc1ccc(I)cc1Cl)c1ccc(-c2cnc(C3CC3)o2)cc1 | 9.69% (active)
COc1ccc(C2c3[nH]c4ccc(Cl)cc4c3CCN2c2oc(CO)nc2C#N)cc1 (stereo not given) | 29.4% (inactive)
O=S(=O)(Nc1ccc(I)c(Cl)c1)c1ccc(-c2cnc(C3CC3)o2)cc1 | -1.6% (active)
CCCC(=O)NC(c1cccc(N(C)C)c1)c1cc(C)c2cccnc2c1O (stereo not given) | 0.32% (active)
O=C(CCCCCCNC(=O)C(O)(O)C(F)(F)F)Nc1ncc(-c2ccc(Br)cc2)s1 | 6.28% (active)
CCN1CCN(/C(=N\c2sc(-c3ccccc3)nc2-c2ccccc2)c2ccccc2)CC1 | 50.9% (inactive)
C#C[C@]1(O)CC[C@H]2[C@@H]3CC=C4c5sc(C6CC6)nc5CC[C@]4(C)[C@H]3CC[C@@]21C | 58.8% (inactive)
CN1C(=O)N(C)C2C1NN=c1s/c(=C\c3ccccn3)c(=O)n12 (stereo not given) | 101% (inactive)
NC(=O)c1c(NC(=O)c2cccc(OC(F)(F)F)c2)sc2c1CCC(=O)C2 | 60% (inactive)
CC(=C(c1ccc(OCCN(C)C)cc1)c1ccc(OCCN(C)C)cc1)c1ccc(Cl)cc1 | -53.5% (active)
NNc1nnc2nc(Nc3ccccc3)nc(Nc3ccc(S(N)(=O)=O)cc3)n12 | 108% (inactive)
Cc1ccc(CSC2=C(Cl)CN(c3ccc(Cl)cc3)C2=O)cc1 | 110% (inactive)
NS(=O)(=O)c1cccc(Nc2nc(SCC(=O)c3ccc(Cl)cc3)nc3c2CCC3)c1 | 111% (inactive)
